These results are taken from PubChem BioAssay.

SMILES strings stand for the structures. Activity calls are given as the source filed them.

The assay can be described thus: MM1S myeloma cell viability, profiling panel, resazurin fluorescence, basal, 24 h, PK04 Diversity Set (AID 1174).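 Note: MM1S multiple myeloma cell line; test concentration not given here.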 The note with it: higher = more signal, called active from +8 up or from −8 down.
`COc1cc2c(cc1O)C(c1cccs1)N(Cc1sc3ccccc3c1Cl)CC2` (stereo not given): the z-score was -0.519 (inactive).
Turning to `CC(C)(C)OC(=O)CC[C@]12N=C(c3ccc(OCCCO)cc3)O[C@H]1c1ccccc1N(Cc1ccccc1)C2=O`, the z-score is -0.922 (inactive).
The value for `O=C1C2C=CC(C(O)c3ccc(I)cc3)N(Nc3ccccc3)C2C(=O)N1c1ccccc1` (stereo not given) was -1.38 (inactive); that for `C=CCN1C(=O)[C@@]2(O[C@@H](CCO)[C@H]([Si](C)(C)c3ccc(OC)cc3)[C@H]2C)c2cc(N3CCOC3=O)ccc21` was -8.77 (active); that for `CCOC(=O)C1=C[C@@H](C(C)(C)C)N(S(=O)(=O)c2ccc(C)cc2)[C@H]1c1cccc(Cl)c1` was -1.66 (inactive).
To `CO[C@H]1O[C@H](CO)[C@@H](OC(=O)Nc2cccc(F)c2)[C@H](OC(=O)Nc2ccccc2-c2ccccc2)[C@H]1OC(=O)Nc1ccccc1-c1ccccc1` belongs -5.86 (inactive); to `COCC(=C=CC[C@@H](O)c1ccc(OCCO)cc1)CCO`, 1.1 (inactive).
The value for `C=CCC(OC(C)=O)[C@@H]1[C@@H](N(Cc2ccc(-c3cccc(C(F)(F)F)c3)o2)C(=O)Cc2ccc(OC)cc2)c2cc(OCCCO)ccc2N1C(=O)Cc1ccc2ccccc2c1` (stereo not given in full) was 0.0919 (inactive); that for `CN1C(=O)[C@@H]2[C@@H](CC(COc3ccccc3)=C([C@H](O)CCc3ccccc3)[C@@H]2CO)C1=O` was 0.0223 (inactive).
On to `COc1cc(NN2C(C(O)C3CCCCC3)C=CC3C(=O)N(C)C(=O)C32)cc(OC)c1OC` (stereo not given), for which the z-score is -1.43 (inactive).
To `C=CCC(OC(C)=O)[C@@H]1[C@@H](N(Cc2cccc3ccccc23)C(=O)c2ccc(-c3ccccc3)cc2)c2cc(OCCCO)ccc2N1C(=O)c1ccc(-c2ccccc2)cc1` (stereo not given in full) belongs 0.116 (inactive); to `[N-]=[N+]=NCc1ccccc1C[C@@]1(C(=O)N2CCCCC2)N=C(c2ccc(OCCCO)cc2)O[C@@H]1c1ccccc1CN=[N+]=[N-]`, -1.27 (inactive); to `COC(=O)[C@@]1(Cc2ccc(OC)cc2)[C@H]2c3cc(C(=O)N4CCCC4)n(Cc4ccc(S(C)(=O)=O)cc4)c3C[C@H]2CN1C(=O)c1ccccc1`, -0.389 (inactive).
To `CCOC(=O)C[C@H]1[C@H](OC(=O)c2ccc(C(=O)c3ccccc3)cc2)[C@@H](NC(=O)CC(C)C)c2cc(OCCCO)ccc2N1C(=O)Cc1ccc(OC)cc1` belongs 0.191 (inactive).
To `O=C1C2C=CC(C(O)c3ccco3)N(Nc3ccccc3)C2C(=O)N1c1ccccc1` (stereo not given) belongs -0.321 (inactive); to `Cc1ccc(F)cc1S(=O)(=O)N[C@@H]1CCN(Cc2cccc3[nH]ccc23)C1`, -0.182 (inactive).
`CCOC(=O)C1=C[C@@H](c2ccccc2)N(S(=O)(=O)c2ccc(C)cc2)[C@H]1c1ccccc1`: the z-score is -1.38 (inactive).
To `COCCOC(=O)N1C(=O)[C@@]2(c3cc(C#CCC(C(=O)OC)C(=O)OC)ccc31)[C@H](c1ccc(OCCO)cc1)N1[C@H](c3ccccc3)[C@H](c3ccccc3)OC(=O)[C@H]1[C@@H]2C(=O)Nc1nc2ccccc2s1` belongs 0.814 (inactive); to `COC(=O)[C@@]1(Cc2ccccc2CN=[N+]=[N-])N=C(c2ccc(OCCCO)cc2)O[C@H]1c1ccccc1`, -5.44 (inactive).
The value for `COC(=O)C(CC#Cc1ccc2c(c1)[C@]1(C(=O)N2)[C@H](c2ccc(OCCO)cc2)N2[C@H](c3ccccc3)[C@H](c3ccccc3)OC(=O)[C@H]2[C@@H]1C(=O)N1CCN(c2ncccn2)CC1)C(=O)OC` was -0.382 (inactive); that for `CCCCCCCCCCC(O)C1C=CC2C(=O)N(C)C(=O)C2N1Nc1cc(OC)c(OC)c(OC)c1` (stereo not given) was -3.17 (inactive); that for `C=CCC(OC(C)=O)[C@@H]1[C@@H](N(Cc2ccc(-c3ccccc3)cc2)C(=O)c2ccc(C)cc2)c2cc(OCCCO)ccc2N1C(=O)Cc1ccc2ccccc2c1` (stereo not given in full) was 1.38 (inactive).
With `Cc1cccc([C@H]2C[C@H]3C(Br)=C[C@@H]2C(=O)[C@]32CO2)c1`, the z-score was -0.423 (inactive).
As for `O=C(O)[C@H]1C[C@H]2C(=O)N[C@@H](Cc3ccccc3)C(=O)N2[C@H]1c1cccc(OCCO)c1`, the z-score was 0.912 (inactive).
The value for `Cc1cccc([C@H]2C[C@H]3C(I)=C[C@@H]2C(=O)[C@]32CO2)c1` was -0.415 (inactive).
To `COc1cc(NN2C(C(O)c3ccc(I)cc3)C=CC3C(=O)N(c4ccccc4)C(=O)C32)cc(OC)c1OC` (stereo not given) belongs -0.694 (inactive); to `CCN(CC)c1ccc(N2CC=CC34O[C@@H]5/C=C\CCC(C)OC(=O)C5[C@H]3C(=O)N(C(C)CO)[C@@H]4C2=O)cc1` (stereo not given in full), 0.259 (inactive); to `C=CC[C@H](OC(=O)Nc1ccc(SC)cc1)c1ccc(OCCO)cc1`, 0.819 (inactive).
For `COCCOC(=O)N1C(=O)[C@@]2(c3cc(C#CCCO)ccc31)[C@H](c1ccccc1OCCO)N1[C@H](c3ccccc3)[C@H](c3ccccc3)OC(=O)[C@H]1[C@@H]2C(=O)N1CCCCCCC1`, the z-score is -0.649 (inactive).
The value for `CC(C)C(=C=CC[C@H](O)c1cccc(OCCO)c1)CCO` was 1.09 (inactive); that for `CCCCNC(=O)c1ccc(C#C[Si](C(C)C)(C(C)C)C(C)C)c(OC(C)=O)c1` was 0.219 (inactive); that for `C[C@@]12COC[C@]13C=C(Br)[C@H](C2)[C@@]1(CO1)C3=O` was -0.0295 (inactive).
The value for `CC(C)[C@H]1NC(=O)[C@@]23C(=O)N[C@@H](Cc4ccccc4)C2[C@H](C)[C@@]2(C)O[C@H]2C3/C=C/CCC/C=C/CNC(=O)[C@H](Cc2ccccc2)NC1=O` (stereo not given in full) was -0.457 (inactive); that for `COCCCNC(=O)[C@@]1(Sc2ccc(C)cc2)CC(=O)N(C(C)C)[C@@H]1c1ccc(CO)cc1I` was -2.35 (inactive); that for `CN(C)CCCCNC(=O)[C@H]1C[C@H]2C(=O)N[C@@H](CCCC[N+](C)(C)C)C(=O)N2[C@H]1c1ccc(O)cc1` was 1.4 (inactive).
